According to PubChem BioAssay AID1159580 (chemical genetic matrix, 2015):
Out of some 5,500 compounds screened, about 2,000 (36%) were called active. About 18% were inconclusive and are not listed. Cut-off read from the data, not from the text of the source: active = normalized growth mostly below about 0.91 (no sharp cut-off); inconclusive = no clear call, values can overlap the other calls; inactive = mostly above about 0.92. The list shows a part of the results.

Assay: chemical genetic growth profiling, strain panel (AID 1159580);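 note: tested at 20 µM; growth read once vehicle control cultures reached saturation at 30 °C; 1 = growth at the plate median or of vehicle wells; lower values mean less growth of the strain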
Conditions: S. cerevisiae deletion strains, growth OD

Measured: normalized growth

COc1cc2c(cc1OC)-c1c(oc3c4c(ccc3c1=O)OC(C(C)C)C4)CO2 (stereo unspecified)
inactive: locus YAL013W, strain DEP1, hits give low values 1.01 | locus YBR021W, strain FUR4, hits give low values 1.06 | locus YBR229C, strain ROT2, hits give low values 1.01 | locus YCL029C, strain bik1, hits give low values 0.99 | locus YDL035C, strain GPR1, hits give low values 1.05 | locus YDL074C, strain BRE1, hits give low values 1.06 | locus YDL101C, strain DUN1, hits give low values 0.981 | locus YDL134C, strain PPH21, hits give low values 0.983 | locus YDL185W, strain tfp1, hits give low values 0.942 | locus YDL192W, strain arf1, hits give low values 1.01 | locus YDR101C, strain arx1, hits give low values 1.04 | locus YDR162C, strain NBP2, hits give low values 0.978 | locus YDR318W, strain mcm21, hits give low values 0.973 | locus YDR388W, hits give low values 0.982 | locus YDR502C, strain sam2, hits give low values 0.978 | locus YER110C, hits give low values 0.989 | locus YER155C, strain BEM2, hits give low values 0.997 | locus YER167W, strain BCK2, hits give low values 1.01 | locus YGL078C, strain dbp3, hits give low values 0.938 | locus YGL086W, strain mad1, hits give low values 0.983 | locus YGL248W, strain PDE1, hits give low values 0.988 | locus YGR078C, strain PAC10, hits give low values 0.982 | locus YGR135W, strain pre9, hits give low values 0.923 | locus YGR252W, strain gcn5, hits give low values 1.03 | locus YHR079C, strain IRE1 (second series), hits give low values 0.969 | locus YHR094C, strain hxt1, hits give low values 0.979 | locus YHR129C, strain ARP1, hits give low values 1 | locus YHR200W, strain rpn10, hits give low values 0.985 | locus YIL066C, strain RNR3, hits give low values 1.03 | locus YIL073C, strain SPO22, hits give low values 0.942 | locus YIL125W, strain kgd1, hits give low values 0.984 | locus YIR030C, strain dcg1, hits give low values 0.968 | locus YJL095W, strain BCK1, hits give low values 0.965 | locus YJL134W, strain LCB3, hits give low values 1 | locus YJL168C, strain set2, hits give low values 0.979 | locus YJL187C, strain SWE1 (second series), hits give low values 0.974 | locus YJR075W, strain HOC1, hits give low values 0.971 | locus YKL009W, strain mrt4, hits give low values 1.02 | locus YKL068W, hits give low values 0.98 | locus YKL085W, strain MDH1 (second series), hits give low values 0.973 | locus YKL085W, strain MDH1, hits give low values 0.973 | locus YKL190W, strain CNB1, hits give low values 0.992 | locus YKR001C, strain vps1, hits give low values 1.01 | locus YLR039C, strain RIC1, hits give low values 0.998 | locus YLR058C, strain SHM2, hits give low values 1 | locus YLR102C, strain apc9, hits give low values 0.988 | locus YLR268W, strain sec22, hits give low values 1.04 | locus YLR330W, strain CHS5, hits give low values 0.998 | locus YLR342W, strain FKS1 (second series), hits give low values 1.1 | locus YLR371W, strain rom2, hits give low values 0.982 | locus YLR418C, strain cdc73, hits give low values 0.981 | locus YML016C, strain PPZ1, hits give low values 0.989 | locus YML032C, strain rad52, hits give low values 1.01 | locus YML124C, strain tub3, hits give low values 0.971 | locus YMR078C, strain ctf18, hits give low values 0.962 | locus YMR223W, strain ubp8, hits give low values 0.979 | locus YMR263W, strain SAP30, hits give low values 0.984 | locus YMR307W, strain GAS1, hits give low values 1.15 | locus YNL067W, strain RPL9B, hits give low values 0.964 | locus YNL153C, strain GIM3, hits give low values 0.963 | locus YNL233W, strain BNI4, hits give low values 0.984 | locus YNL250W, strain rad50, hits give low values 0.93 | locus YNL271C, strain bni1, hits give low values 0.958 | locus YNL298W, strain CLA4, hits give low values 0.979 | locus YNL307C, strain MCK1, hits give low values 0.985 | locus YNR052C, strain pop2, hits give low values 0.962 | locus YOL006C, strain TOP1, hits give low values 1.17 | locus YOL012C, strain htz1 0.827 | locus YOL147C, strain pex11, hits give low values 0.973 | locus YOR061W, strain CKA2, hits give low values 1.02 | locus YOR069W, strain VPS5, hits give low values 0.996 | locus YOR136W, strain idh2, hits give low values 0.965 | locus YOR144C, strain elg1, hits give low values 1 | locus YOR184W, strain ser1, hits give low values 1.08 | locus YOR316C, strain cot1, hits give low values 0.97 | locus YPL241C, strain CIN2, hits give low values 0.986 | locus YPR119W, strain clb2, hits give low values 0.966 | locus YPR141C, strain kar3, hits give low values 0.954 | locus YPR163C, strain tif3, hits give low values 0.988 | locus YPR167C, strain met16, hits give low values 0.973 | strain wtn01, hits give low values 1.03
